Measured values taken from the supplement of paper PMC6555819.

Assays:
Assay in all cases: PBM binding z-score (relative to random genomic background probes); higher = stronger binding; sequences stand for … in GC…GCGATTGACAGCGTAGAATGAAGG
[1] = tested on: RARb homodimer (NR concentration 270 nM)
How it was run: (§1)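 Regression normalization was applied to scanned fluorescence from custom Agilent 4×180K protein-binding microarrays. Before scanning, arrays were incubated 1 h with ligand-free nuclear receptor dimers, and binding was detected with antibodies against each partner (one per run). Binding z-scores use the random background probes as reference.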

[2] = tested on: RARg:RXRa (NR concentration 270 nM, RXRa partner concentration 90 nM)
How it was run: as §1

[3] = tested on: RARg homodimer (NR concentration 270 nM)
How it was run: as §1

[4] = tested on: RXRa DBDmut IVT, anti-RXR (DBD mutation: RXRa K156A/R161A, NR concentration 90 nM)
How it was run: as §1

[5] = tested on: RXRa homodimer (NR concentration 180 nM)
How it was run: as §1

[6] = tested on: THRa:RXRa (NR concentration 90 nM, RXRa partner concentration 90 nM)
How it was run: as §1

[7] = tested on: THRa homodimer (NR concentration 90 nM)
How it was run: as §1

[8] = tested on: VDR homodimer (NR concentration 270 nM)
How it was run: as §1

| Sequence | PBM binding z-score [1] | PBM binding z-score [2] | PBM binding z-score [3] | PBM binding z-score [4] | PBM binding z-score [5] | PBM binding z-score [6] | PBM binding z-score [7] | PBM binding z-score [8] |
| --- | --- | --- | --- | --- | --- | --- | --- | --- |
| CCTGCTAGGTCATAGTCAGCTAATCTACAGTATG | 2.32 | 3.3 | 3.57 | 2.08 | 2.13 | 2.62 | 0.766 | 0.519 |
| TCTGCTAGGTCAGTTGGTCAGCTTACGAGCTGCC | 2.7 | 2.62 | 3.97 | 0.621 | 0.757 | 1.26 | 0.376 | -0.597 |
| ATATGTAGGTTATCGGGTCATTTAGTTTGCGCAT | 3.08 | 3.19 | 2.33 | 1.69 | 3.5 | 3.3 | 2.86 | 2.85 |
| ACTATAAGTTGACTTAGGGCAACCGATACGACGC | 1.03 | 1 | 1.11 | 0.718 | 0.692 | 2.4 | 0.322 | 0.647 |
| TCTTGTAGATCAACAGGAGGTTAGGAAAGATCGA | 0.164 | 0.361 | 0.196 | 0.233 | 0.348 | 0.437 | -0.828 | -0.458 |
| TACACAGGGTCAAAGGCCAGAGTACGAATGTCGA | 3.22 | 5.65 | 5.36 | 3 | 7.62 | 3.5 | 0.79 | 3.23 |
| ATCTGTAGGTAAAAGTTCAGTGAATCCCGAGGAT | 2.42 | 1.79 | 1.84 | 0.663 | 1.65 | 0.83 | -0.173 | 1.36 |
| TCTCGGAGGACAAGAAAGGTCAGAGCTCGACATC | 4.61 | 4.01 | 4.75 | 0.958 | 3.39 | 3.24 | 0.472 | 0.546 |
| CGTCCAAGGTCAGCAGGTCAGGGAAAGCGACGTG | 5.01 | 6.64 | 7.24 | 2.62 | 5.64 | 3.84 | 2.59 | 1.53 |
| CGTCCAAGGTCATAGTAGGTCAGTGAAGACAGAT | 4.63 | 6.11 | 6.44 | 4.14 | 6.11 | 4.94 | 2.97 | 3.93 |
| TCATATAAGTAAATGCTAGGTGAAAGTCCGATCT | 0.289 | 0.478 | 0.348 | 2 | 0.855 | 0.92 | 0.526 | 0.559 |
| TGTCAAAGTTCAAGGGTAACGTAAGTATCCACAC | 3.92 | 5.81 | 6.14 | 3.72 | 5.45 | 2.89 | 0.138 | 3.21 |
| GGACCGAGGGCAAAGTTGATAGCATCTGTCGACG | 1.42 | 2.15 | 1.79 | 2.07 | 2.15 | 1.04 | -0.484 | 1.07 |
| CCTACTGGGCCATCAAGTCATTGATATCAACGTT | 0.27 | 0.122 | 0.368 | 0.0115 | -0.103 | -0.116 | -0.0575 | -0.205 |
| ATCTCTAAGTAACCAAGTTCAGTGAATGCCGAAC | 1.43 | 0.516 | 0.56 | 1.2 | 0.443 | 0.648 | 0.45 | 2.61 |
| CCTGCTAGGTCATGGTCAGCTTATCTACAGTATG | 3.15 | 3.67 | 4.7 | 1.86 | 3.01 | 2.97 | 1.52 | 0.201 |
| CAAACTAGGTCAATGGTCAAAGTCGAGCCAACCA | 3.34 | 3.81 | 4.56 | 1.51 | 2.95 | 2.56 | 0.976 | 0.812 |
| AGAATGAGGTTATACGTAGATCAGGGACGAAAGT | 0.962 | 1.77 | 1.35 | 1.87 | 2.14 | 2.39 | 0.878 | 1.06 |
| CCGACTGGGGCAAAGGTTACCATCCTCAGTACGA | 2.19 | 3.56 | 1.56 | -0.109 | 4.04 | 1.77 | -0.0864 | -0.138 |
| AGAATGATGTTATTAAGATCAGGGAATTGCGGTC | -0.502 | 0.0118 | 0.00602 | -0.521 | 0.203 | 0.093 | -0.511 | -0.127 |
| CCAGACAGGTGTGAAGGTAACTCAGCCTCGATTA | 0.327 | -0.276 | -0.122 | 0.399 | -0.117 | 0.116 | 0.347 | 0.0431 |
| AGACAAAGTTCACTAGGTAACGTAAGATTCAGCT | 3.8 | 4.72 | 5.53 | 4.31 | 3.69 | 2.09 | -0.00149 | 3.48 |
| TAGAGTAGGTTAGGGGCATTCAGAATGGCGTCGA | 1.72 | 1.16 | 0.918 | 0.0146 | 1.08 | 1.36 | 0.85 | 1.66 |
| TAGCCTAGGTGAGATCGGGCCAGTATACGCTATA | -0.246 | -0.235 | 0.0324 | -1.2 | -0.204 | 1.52 | -0.733 | -0.357 |
| GGAACGAGGGCAAGTTGATAGCTGAGTTTGATGG | 1.5 | 1.45 | 2.07 | 2.58 | 0.669 | 1.09 | 0.0146 | 1.84 |
| CATACAGGGTCAGCTAGGCCAGAGTCGGGACGGC | 3.18 | 4.42 | 4.67 | 2.13 | 4.21 | 3.08 | 0.802 | 1.31 |

| Sequence | PBM binding z-score [1] | PBM binding z-score [2] | PBM binding z-score [3] | PBM binding z-score [4] | PBM binding z-score [5] | PBM binding z-score [6] | PBM binding z-score [7] | PBM binding z-score [8] |
| --- | --- | --- | --- | --- | --- | --- | --- | --- |
| TTACCAAGGTGAAGGTGGTTGATCCCTCTGTAGA | 0.653 | 0.26 | 0.431 | -0.51 | 0.689 | 1.78 | 0.829 | -0.454 |
| TCATATAGGTAACCAGGTGAAAGTCCGTAAGTTA | 0.957 | 0.558 | 0.452 | 1.38 | 1.25 | 1.73 | 1.05 | 0.27 |
| CCTTACGGGTCACTGATAGGTTATAGCATTTGGA | 3.34 | 5.65 | 4.89 | 1.85 | 5.48 | 2.74 | 0.24 | 1.17 |
| CCTTACGAGTCACGAGGTTATAGCACGACGAGCG | 1.11 | 1.27 | 1.04 | 0.554 | 1.8 | 1.9 | 1.19 | 1.26 |
| CGAACTAGGTCAGAAGAGGACAGTGAAGGATGAT | 2.53 | 2.68 | 3.66 | 0.392 | 1.03 | 4.34 | 0.406 | 0.275 |
| GCTGCTACGTCAGGTTGGTCAGCTAACGGGTACG | -0.00672 | -0.503 | -0.278 | -0.049 | -0.469 | -0.38 | -0.55 | -0.226 |
| GCTAGTTGGTCGGTAAAAGGTCACACACCGGTCG | 4.97 | 5.3 | 4.72 | 0.311 | 5.42 | 3.47 | 1.92 | 1.59 |
| CCTACTCGGCCAAGGTCATTGATCAGTCAAAGCA | 3.33 | 3.95 | 3.71 | 2.24 | 3.6 | 3.36 | 2.98 | 3.83 |
| CCGACTCGGGCAAGGTTACCATAACGCACAGCCA | 1.08 | 1.01 | 0.939 | -0.233 | 1.11 | 1.19 | 0.176 | -0.43 |
| CCTCACGGGTCACTGACAGGTTATAGCATTTGGA | 3.33 | 5.64 | 4.5 | 1.81 | 4.65 | 2.77 | 0.669 | 1.02 |
| TCTCGGAGGACACGAAGGTCCGAGCTTTCCAGAG | 0.577 | 0.296 | 1.3 | 0.546 | -0.235 | 1.26 | -0.0585 | -0.315 |
| ACCATTAGTTGACTTAGGGCAACCGATACGACGC | 1.34 | 0.733 | 0.851 | 0.744 | 0.478 | 1.61 | 0.915 | 0.163 |
| ATATGTAGGATAAGGGTCATTCAGGTTGGTTCGC | 3.69 | 3.9 | 3.42 | 2.09 | 4.8 | 3.25 | 1.38 | 4.54 |
| CCTACTGGGTCAAAAAGGTCATTGATGCCGATAA | 5.05 | 6.12 | 5.84 | 1.56 | 6.62 | 3.76 | 1.1 | 4.79 |
| TTAATGAGGTTATAAGATCAGGGAACGTTGCAAA | 0.668 | 1.59 | 1.01 | 1.63 | 2.13 | 2.04 | 0.52 | 0.74 |
| ACTATTACTTGAGACGAGGGCAACCGATAGGTTG | 1.67 | 0.798 | 0.981 | 1.01 | 0.63 | 1.15 | 1.02 | 1.76 |
| TAGCCTAGGTCATGCGGGCCAGAATAGTGTCGGC | 2.94 | 4.18 | 4.34 | 0.571 | 3.18 | 3.03 | 0.922 | 0.435 |
| CCGTCTGGGGCAAGGTTACCATAACGCACAGCCA | 1.05 | 1.06 | 1.13 | -0.58 | 0.988 | 1.15 | 0.197 | 0.0669 |
| GGAACGAGAGCAAGTTGATAGCAGAGTTTGATGG | -0.683 | -0.186 | -0.0143 | 0.292 | 0.0687 | -0.547 | -1.15 | -0.0204 |
| CGTCAAAGTTTAACTAAGGTAACGTAAAGCACGC | 1.7 | 1.51 | 1.92 | 1.68 | 0.784 | 4.66 | 1.99 | 0.79 |
| CCGACTGGGGCAAGGTTACCATAACGCACAGCCA | 1.33 | 1.31 | 1.39 | -0.473 | 1.34 | 1.33 | 0.342 | -0.0373 |
| ATATGTAGGTTACATCCAGGTCATTCAGGCTATG | 3.23 | 3.8 | 2.4 | 1.19 | 2.91 | 4.23 | 3.46 | 2.88 |
| ACTAGCAGGCCAAGTTTGGGTCACACAAACAAAG | 2.17 | 2.66 | 1.73 | -0.304 | 1.44 | 2.67 | 1.04 | 0.103 |
| TCTCGGAGGACACGTAGGTCAGAGCTTTCCAGAG | 2.65 | 2.17 | 2.67 | 0.656 | 1.04 | 2.44 | 0.686 | 0.567 |
| CTACCAAGGTTAACAAGGTCGTTGATTACTATTC | 2.69 | 2.82 | 2.39 | 2.35 | 2.98 | 3.39 | 1.93 | 3.98 |
| CGCCCAAGGTCATAGGAGGTCAGTGAAGACAGAT | 5.6 | 6.7 | 7.14 | 3.41 | 6.07 | 5.34 | 3.1 | 3.97 |
